Data from PubChem BioAssay AID1159580 (chemical genetic matrix, 2015).
Out of some 5,500 compounds screened, about 2,000 (36%) were called active. Roughly 18% stayed inconclusive and do not appear here. Cut-off read from the data, not from the text of the source: active = normalized growth mostly below about 0.91 (no sharp cut-off); inconclusive = no clear call, values can overlap the other calls; inactive = mostly above about 0.92. The list shows a part of the results.

Experiment: chemical genetic growth profiling, strain panel (AID 1159580);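 note: tested at 20 µM; growth read once vehicle control cultures reached saturation at 30 °C; 1 = growth at the plate median or of vehicle wells; lower values mean less growth of the strain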
Conditions: growth OD

Measured: normalized growth

O=c1[nH]c(=O)n(C2C[C@H](O)[C@@H](CO)O2)cc1C(F)(F)F (stereo partly specified)
inactive: S. cerevisiae deletion strains, locus YKL009W, strain mrt4, hits give low values 0.981 | S. cerevisiae deletion strains, locus YKL068W, hits give low values 0.978 | S. cerevisiae deletion strains, locus YKL085W, strain MDH1 (second series), hits give low values 0.974 | S. cerevisiae deletion strains, locus YKL085W, strain MDH1, hits give low values 0.974 | S. cerevisiae deletion strains, locus YKL160W, strain elf1, hits give low values 0.954 | S. cerevisiae deletion strains, locus YKL190W, strain CNB1, hits give low values 0.996 | S. cerevisiae deletion strains, locus YKR001C, strain vps1, hits give low values 0.982 | S. cerevisiae deletion strains, locus YKR026C, strain gcn3, hits give low values 0.973 | S. cerevisiae deletion strains, locus YKR091W, strain srl3, hits give low values 0.96 | S. cerevisiae deletion strains, locus YLL001W, strain dnm1, hits give low values 0.994 | S. cerevisiae deletion strains, locus YLL026W, hits give low values 0.962 | S. cerevisiae deletion strains, locus YLL041C, strain sdh2, hits give low values 0.954 | S. cerevisiae deletion strains, locus YLR027C, strain aat2, hits give low values 0.965 | S. cerevisiae deletion strains, locus YLR039C, strain RIC1, hits give low values 0.934 | S. cerevisiae deletion strains, locus YLR058C, strain SHM2, hits give low values 0.968 | S. cerevisiae deletion strains, locus YLR102C, strain apc9, hits give low values 0.98 | S. cerevisiae deletion strains, locus YLR113W, strain HOG1, hits give low values 0.996 | S. cerevisiae deletion strains, locus YLR221C, strain rsa3, hits give low values 0.988 | S. cerevisiae deletion strains, locus YLR258W, strain gsy2, hits give low values 0.965 | S. cerevisiae deletion strains, locus YLR262C, strain YPT6 (second series), hits give low values 0.936 | S. cerevisiae deletion strains, locus YLR262C, strain YPT6, hits give low values 0.955 | S. cerevisiae deletion strains, locus YLR268W, strain sec22, hits give low values 0.962 | S. cerevisiae deletion strains, locus YLR320W, strain mms22, hits give low values 1 | S. cerevisiae deletion strains, locus YLR330W, strain CHS5, hits give low values 0.988 | S. cerevisiae deletion strains, locus YLR342W, strain FKS1 (second series), hits give low values 1 | S. cerevisiae deletion strains, locus YLR342W, strain FKS1, hits give low values 0.966 | S. cerevisiae deletion strains, locus YLR357W, strain rsc2, hits give low values 0.981 | S. cerevisiae deletion strains, locus YLR370C, strain arc18, hits give low values 0.947 | S. cerevisiae deletion strains, locus YLR371W, strain rom2, hits give low values 0.97 | S. cerevisiae deletion strains, locus YLR384C, strain iki3, hits give low values 0.952 | S. cerevisiae deletion strains, locus YLR418C, strain cdc73, hits give low values 0.975 | S. cerevisiae deletion strains, locus YML016C, strain PPZ1, hits give low values 0.993 | S. cerevisiae deletion strains, locus YML032C, strain rad52, hits give low values 0.979 | S. cerevisiae deletion strains, locus YML120C, strain ndi1, hits give low values 0.992 | S. cerevisiae deletion strains, locus YML124C, strain tub3, hits give low values 0.972 | S. cerevisiae deletion strains, locus YMR058W, strain fet3, hits give low values 0.952 | S. cerevisiae deletion strains, locus YMR078C, strain ctf18, hits give low values 0.972 | S. cerevisiae deletion strains, locus YMR125W, strain sto1, hits give low values 0.95 | S. cerevisiae deletion strains, locus YMR129W, hits give low values 0.967 | S. cerevisiae deletion strains, locus YMR205C, strain PFK2, hits give low values 0.983 | S. cerevisiae deletion strains, locus YMR223W, strain ubp8, hits give low values 0.988 | S. cerevisiae deletion strains, locus YMR231W, strain pep5, hits give low values 0.981 | S. cerevisiae deletion strains, locus YMR263W, strain SAP30, hits give low values 1 | S. cerevisiae deletion strains, locus YMR307W, strain GAS1, hits give low values 0.978 | S. cerevisiae deletion strains, locus YNL067W, strain RPL9B, hits give low values 0.992 | S. cerevisiae deletion strains, locus YNL071W, strain lat1, hits give low values 1 | S. cerevisiae deletion strains, locus YNL128W, strain TEP1, hits give low values 0.976 | S. cerevisiae deletion strains, locus YNL153C, strain GIM3, hits give low values 0.992 | S. cerevisiae deletion strains, locus YNL183C, strain NPR1, hits give low values 0.966 | S. cerevisiae deletion strains, locus YNL209W, strain ssb2, hits give low values 0.961 | S. cerevisiae deletion strains, locus YNL233W, strain BNI4, hits give low values 0.978 | S. cerevisiae deletion strains, locus YNL248C, strain rpa49, hits give low values 0.926 | S. cerevisiae deletion strains, locus YNL250W, strain rad50, hits give low values 0.951 | S. cerevisiae deletion strains, locus YNL271C, strain bni1, hits give low values 0.983 | S. cerevisiae deletion strains, locus YNL298W, strain CLA4, hits give low values 0.971 | S. cerevisiae deletion strains, locus YNL307C, strain MCK1, hits give low values 0.972 | S. cerevisiae deletion strains, locus YNL322C, strain KRE1 (second series), hits give low values 0.935 | S. cerevisiae deletion strains, locus YNL322C, strain KRE1, hits give low values 0.989 | S. cerevisiae deletion strains, locus YNR049C, strain mso1, hits give low values 0.957 | S. cerevisiae deletion strains, locus YNR052C, strain pop2, hits give low values 0.992 | S. cerevisiae deletion strains, locus YOL006C, strain TOP1, hits give low values 0.969 | S. cerevisiae deletion strains, locus YOL012C, strain htz1 0.749 | S. cerevisiae deletion strains, locus YOL147C, strain pex11, hits give low values 0.974 | S. cerevisiae deletion strains, locus YOR001W, strain rrp6, hits give low values 0.99 | S. cerevisiae deletion strains, locus YOR061W, strain CKA2, hits give low values 0.987 | S. cerevisiae deletion strains, locus YOR069W, strain VPS5, hits give low values 0.983 | S. cerevisiae deletion strains, locus YOR070C, strain gyp1, hits give low values 0.977 | S. cerevisiae deletion strains, locus YOR080W, strain dia2, hits give low values 0.96 | S. cerevisiae deletion strains, locus YOR083W, strain WHI5, hits give low values 0.917 | S. cerevisiae deletion strains, locus YOR106W, strain vam3, hits give low values 0.95 | S. cerevisiae deletion strains, locus YOR136W, strain idh2, hits give low values 0.978 | S. cerevisiae deletion strains, locus YOR144C, strain elg1, hits give low values 0.97 | S. cerevisiae deletion strains, locus YOR184W, strain ser1, hits give low values 0.983 | S. cerevisiae deletion strains, locus YOR231W, strain MKK1, hits give low values 0.992 | S. cerevisiae deletion strains, locus YOR265W, strain rbl2, hits give low values 0.971 | S. cerevisiae deletion strains, locus YOR270C, strain vph1, hits give low values 0.948 | S. cerevisiae deletion strains, locus YOR290C, strain snf2, hits give low values 0.949 | S. cerevisiae deletion strains, locus YOR316C, strain cot1, hits give low values 0.983 | S. cerevisiae deletion strains, locus YPL051W, strain arl3, hits give low values 0.981 | S. cerevisiae deletion strains, locus YPL055C, strain LGE1, hits give low values 0.985 | S. cerevisiae deletion strains, locus YPL078C, strain atp4, hits give low values 0.988 | S. cerevisiae deletion strains, locus YPL106C, strain sse1, hits give low values 0.944 | S. cerevisiae deletion strains, locus YPL240C, strain hsp82, hits give low values 0.969 | S. cerevisiae deletion strains, locus YPL241C, strain CIN2, hits give low values 0.983 | S. cerevisiae deletion strains, locus YPL256C, strain CLN2, hits give low values 1.04 | S. cerevisiae deletion strains, locus YPR119W, strain clb2, hits give low values 0.987 | S. cerevisiae deletion strains, locus YPR141C, strain kar3, hits give low values 0.959 | S. cerevisiae deletion strains, locus YPR163C, strain tif3, hits give low values 0.972 | S. cerevisiae deletion strains, locus YPR167C, strain met16, hits give low values 0.971 | S. cerevisiae deletion strains, strain wtn01, hits give low values 0.985 | S. cerevisiae strains, strain wild type, hits give low values 0.985
